Measurements from the supplement of paper PMC7380943.

Assays:
[1] = tested on: CLZ3 (HCA2 human fibroblast dual HR-NHEJ reporter); test: NHEJ repair efficiency (GFP+ cells) relative to control (log10 fold); higher = more non-homologous end joining; details: 5 µM; doxycycline 0.5 ug/mL
[2] = tested on: CLZ3 (HCA2 human fibroblast dual HR-NHEJ reporter); test: HR repair efficiency (tdTomato+ cells) relative to control (log10 fold); higher = more homologous recombination; details: 5 µM; doxycycline 0.5 ug/mL
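For HR repair efficiency (tdTomato+ cells) relative to control in this document: compound given one day before doxycycline, which switches on I-SceI endonuclease expression to create double-strand breaks within the integrated reporter.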
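For NHEJ repair efficiency (GFP+ cells) relative to control in this document: compound given one day ahead of doxycycline, which switches on I-SceI endonuclease to cut the chromosomally integrated reporter and create DSBs.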

Row | SMILES | NHEJ repair efficiency (log10) [1] | HR repair efficiency (log10) [2]
1 | Oc1ccc(/C=C/c2cc(O)cc(O)c2)cc1 [Resveratrol] | -0.0132 | 0.0336
2 | C=C[C@@H]1CNC(=S)O1 [Epigoitrin] | 0.17 | 0.212
3 | O=C1c2ccccc2C(=O)c2c1cc(O)c(CO)c2O [Lucidin] | 0.134 | 0.258
4 | CO[C@H]1O[C@@H]2O[C@@]3(C)CC[C@H]4[C@H](C)CC[C@@H]([C@H]1C)[C@@]24OO3 [Artemether] | 0.125 | 0.186
5 | C[C@@H]1O[C@@H](Oc2c(-c3ccc(O)c(O)c3)oc3cc(O)cc(O)c3c2=O)[C@H](O)[C@H](O)[C@H]1O [Quercitrin] | -0.0507 | 0.0282
6 | C[C@H]1O[C@@H](O[C@H]2CC[C@@]3(C)[C@@H](CC[C@]4(C)[C@@H]3C=C[C@]35OC[C@@]6(CCC(C)(C)C[C@H]63)[C@@H](O)C[C@]54C)[C@]2(C)CO)[C@H](O)[C@@H](O[C@@H]2O[C@H](CO)[C@@H](O)[C@H](O)[C@H]2O)[C@H]1O [Saikosaponin a] | -0.305 | -0.315
7 | C[C@H](CCC(=O)NCCS(=O)(=O)O)[C@H]1CC[C@H]2[C@@H]3C[C@H](O)[C@@H]4C[C@H](O)CC[C@]4(C)[C@H]3CC[C@]12C [Taurohyodeoxycholic Acid] | 0.0397 | 0.133
8 | CC[C@H](/C=C/[C@@H](C)[C@H]1CC[C@H]2[C@@H]3CC=C4C[C@@H](O)CC[C@]4(C)[C@H]3CC[C@]12C)C(C)C [Stigmasterol] | -0.155 | -0.14
9 | CC1(C)CC[C@]2(C(=O)O)CC[C@]3(C)C(=CC[C@@H]4[C@@]5(C)C[C@@H](O)[C@H](O)C(C)(C)[C@@H]5CC[C@]43C)[C@@H]2C1 [Maslinic Acid] | -0.0568 | -0.0914
